# hNpr1 antagonist: antagonists of human natriuretic peptide receptor Npr1; HEK293 hNpr1 GloSensor cGMP, ANP-stimulated luminescence; Potency, µM (top dose mostly 46.3 µM), for inactives: top-dose activity change, negative = inhibition, most hits filed as inhibitors; 76,000 compounds, 1.6% hits; calls by dose curve; further: nearly all actives have a fitted effect of over 60% in size
#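 HEK293 cells stably expressing human Npr1 and cGMP GloSensor pGS-40F, loaded 2 h with 2% GloSensor reagent, given compound 30 min at room temperature. Luminescence read before and 20 min after 0.1 nM hNppA.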
# HEK cytotox: HEK 293 cell cytotoxicity; Potency, µM (series often up to 115 µM), without a hit: top-dose activity change, negative = cytotoxicity, hits mostly inhibitors; HEK 293 viability, ATP luminescence (CellTiter-Glo), 48-72 h; AID 1345083; 94,000 compounds, 6.6% hits; further: nearly all actives have a fitted effect of over 60% in size
#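 ATP-coupled CellTiter-Glo luminescence served as viability read-out, recorded 10 min after reagent addition at room temperature. HEK 293 cells, 250 cells/well, had been incubated with pintool-transferred compound for 48 or 72 hr at 37 degree Celsius.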
# 3T3 cytotox: kills NIH 3T3 cells. NIH 3T3 viability, CellTiter-Glo ATP luminescence, 48-72 h. Potency, µM (doses to about 96.7 µM), for inactives: top-dose activity change, negative = cytotoxicity, usual class: inhibitors. 94,000 compounds, 4.3% hits. AID 1345082; further: nearly all actives have a fitted effect of over 55% in size
#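 Cells were seeded at 400 per well, treated with pin-transferred compound, and kept 48 or 72 hr at 37 °C before CellTiter-Glo addition and luminescence imaging of cellular ATP.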
# GPT2 inh: blocks human glutamate pyruvate transaminase 2; Q8TD30; Recombinant GPT2, coupled pyruvate oxidase/HRP Amplex Red fluorescence; Potency, µM (series often up to 57.7 µM), inactives show at the top dose activity change, negative = inhibition, actives largely listed as inhibitors; 100,000 compounds, 0.25% hits; AID 1671188; further: nearly all actives have a fitted effect of over 60% in size
# Target sequence (Q8TD30 whole entry, looked up): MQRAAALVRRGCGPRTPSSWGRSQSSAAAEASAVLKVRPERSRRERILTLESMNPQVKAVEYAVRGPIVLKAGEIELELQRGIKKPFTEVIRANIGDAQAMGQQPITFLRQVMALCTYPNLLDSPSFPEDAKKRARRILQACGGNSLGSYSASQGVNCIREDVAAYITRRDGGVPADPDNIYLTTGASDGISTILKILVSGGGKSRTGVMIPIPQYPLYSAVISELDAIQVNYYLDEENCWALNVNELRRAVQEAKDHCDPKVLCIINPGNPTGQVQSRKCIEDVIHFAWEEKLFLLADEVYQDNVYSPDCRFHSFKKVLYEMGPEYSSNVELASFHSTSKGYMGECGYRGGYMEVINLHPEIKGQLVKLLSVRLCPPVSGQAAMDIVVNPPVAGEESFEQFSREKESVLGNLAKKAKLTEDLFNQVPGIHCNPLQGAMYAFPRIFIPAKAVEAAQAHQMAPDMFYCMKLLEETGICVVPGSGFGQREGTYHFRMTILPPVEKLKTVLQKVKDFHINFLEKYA
#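 Recombinant GPT2 (10ng/uL) with 250uM a-KG and 2mM L-alanine, 30 min at room temperature, in HEPES pH 7.5 buffer. Pyruvate detected by pyruvate oxidase/HRP/Amplex Red fluorescence after 30 min in the dark; AOA (50uM) as positive control.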
# Luciferase inh: blocks purified firefly luciferase enzyme activity | Potency, µM (titrated, usually from 115 µM), actives largely listed as inhibitors | purified P. pyralis luciferase, luminescence, biochemical | 76,000 compounds, 2.5% hits | P08659 | AID 1347043; further: nearly all actives have a fitted effect of over 65% in size
#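 FLuc 10nM, D-luciferin 10uM, ATP 10uM, Mg acetate 10mM, Tris acetate pH 7.5, Tween/BSA; cpd qHTS; enzyme added last; CCD luminescence.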
# Active calls of the source: *; i = inactive; u = inconclusive; x = not tested or not shown; ! = a repeat was not active; [ ] = remark or other dose. Sampled rows, rich in hits. Any-hit rate of the full collection: about 10%. Unless noted, the call rests on the fitted dose curve; in most records, active means well fitted curve in the direction sought with a large enough effect; inconclusive means small, poorly fitted or top-dose-only effect, or another doubt; inactive means no such curve, though single readings can be large; an effect the other way counts as inactive or inconclusive. On the % scale 0 is the no-effect control and ±100 the full control effect; potency means the concentration at half of the fitted maximal effect.
SMILES,hNpr1 antagonist,HEK cytotox,3T3 cytotox,GPT2 inh,Luciferase inh
O=C(NCC1CN(C(=O)Cc2cccc(C(F)(F)F)c2)CC12CN(c1ccccc1)C2)Nc1ccccc1 (stereo not drawn),2.0%,u,u,4.1%,i
O=C(NCc1ccccn1)C1c2ccccc2C(=O)N(C2CCCCC2)C12CCCCC2 (stereo not drawn),-0.9%,25.1µM*,u,-6.4%,i
COc1ccccc1Nc1ccnc(N2CCCC(C(=O)NCCc3ccc(Cl)cc3)C2)n1 (stereo not drawn),x,u,u,-7.3%,x
COCCCNC(=O)N1CCC(F)(c2nc(CC(C)C)no2)CC1,x,-23.6%,-32.0%,-12.8%,x
O=C(Nc1ccccc1)c1cnc2n1CCN(CC1CCCC1)CC2,0.7%[70.6 µM],-22.4%[172 µM],u,-3.8%[88.5 µM],i
COc1ccc(-c2nc(C(C)C)nc3c2CCN(C(=O)c2cccc(Cl)c2)CC3)cc1,-19.6%,u,44.7µM*,-9.0%,i
Cc1noc2c(-c3cccnc3NC3CCN(C)CC3)cc(-c3ccccc3)nc12,2.4%[70.6 µM],63.1µM*,31.6µM*,i,i
COc1ccccc1CC(=O)Nc1cnc(-c2cccc(Cl)c2)nc1,-18.9%,u,u,-1.3%,12.6µM*
COc1ncccc1CNC[C@H]1Cn2cc(-c3ccc4c(c3)OCCCO4)nc2CO1,-2.1%[70.6 µM],89.1µM*,u,i,50.1µM*
Cc1noc(C)c1[S+](=O)([O-])N1CCC(c2nnc3n2C(C(=O)O)CC3)CC1 (stereo not drawn),x,i,i,-4.9%,x
O=C(c1[nH]nc2c1COc1ccccc1-2)N1CC(c2noc(COc3ccc(F)cc3)n2)C1,-13.5%,u,-22.5%,2.1%,i
Cn1cccc1C(=O)N1CCCC(n2cc(-c3nc(-c4ccccc4)no3)nn2)C1 (stereo not drawn),u,u,u,3.8%,79.4µM*
C#CCNC(=O)c1nc(-c2cccnc2)c2ccccn12,0.0%[70.6 µM],-22.9%[172 µM],89.1µM*,i,i
Cc1ccc(Nc2ccnc(N3CCCC(C(=O)NCc4cccs4)C3)n2)cc1 (stereo not drawn),x,10µM*,17.8µM*,i,x
Cc1ccc(CC2CCOC3(CCN(C(=O)c4cccc(C#N)c4)CC3)C2)cc1 (stereo not drawn),u,50.1µM*,u,-13.4%,i
COCCN1Cc2ccc(NCc3ccccc3)nc2C(C)(C(=O)NC2CCOCC2)C1 (stereo not drawn),0.8%[70.6 µM],u,u,u,i
CC(=O)NC1(C)CN(Cc2ccc(-c3cccc(C(F)(F)F)c3)s2)C1,u,63.1µM*,44.7µM*,-11.5%[88.5 µM],12.6µM*
Cc1noc(C)c1-c1cc2c(c(-c3cccc(OC(C)C)c3)c1)C(=O)N(C)C2,1.78µM*,u,u,3.4%[88.5 µM],i
O=C(C1CCCN1[S+](=O)([O-])c1ccccc1)N1CCC(N2Cc3cccn3C2=O)CC1 (stereo not drawn),x,-7.3%,-29.0%,i,x
COc1ccc(-c2cc(-c3c(C)noc3C)c3cncn3c2)cc1OC,-6.0%[70.6 µM],u,22.4µM*,u,i
Cn1cnc2cc(-c3cccc(C(F)(F)F)c3)cc(C(=O)NCc3cccnc3)c21,-5.6%[70.6 µM],100µM*,u,-0.2%[88.5 µM],i
CN(C)CC(O)COc1ccc(CN2CCN(c3ncc[nH]c3=O)CC2)cc1 (stereo not drawn),0.2%,4.9%,2.0%,u,i
CCOc1ccc(-c2cc3c(=O)n(CCNC(=O)c4ccccc4)ccn3n2)cc1,0.1%,-3.9%,-0.7%,i,u
O=C(c1ccncc1)N1CCC2(CC1)CC(c1cccc(C(F)(F)F)c1)=NO2,x,89.1µM*,-23.0%,x,x
COc1cccc(S(=O)(=O)N2C[C@@H](Oc3cccnc3)C[C@@H]2C(=O)N2CCOCC2)c1,6.1%,-0.9%,-9.8%,i,i
SMILES,hNpr1 antagonist,HEK cytotox,3T3 cytotox,GPT2 inh,Luciferase inh
COc1cccc(-c2ccc3c(n2)CN(Cc2ccc(F)cc2)C(=O)CO3)c1,u,89.1µM*,u,i,i
O=C(c1nccc2ccccc12)N1CCC(n2cc(-c3nc(-c4ccccc4)no3)nn2)C1 (stereo not drawn),u,28.2µM*,u,i,44.7µM*
COc1ccc(NC(=O)O[C@@H]2C=C[C@H](c3c(C)nn(-c4ccc(F)cc4)c3C)C2)cc1,-29.6%[70.6 µM],u,u,-3.3%[88.5 µM],u
CN(Cc1ccccc1)C(=O)C[C@@H]1c2nc(NC(=O)C3CCC3)sc2C[C@@H]2[C@](C)(CO)[C@H](O)CC[C@]21C,-22.0%,u,u,-16.8%,i
CCc1ccc(N2CC(c3noc(-c4ccc(N(C)C)cc4)n3)CC2=O)cc1 (stereo not drawn),-4.7%,-5.4%,-16.5%,u,i
Cc1cc(C)cc(C(=O)NC2CCN(c3cc(-c4ccc(F)cc4)[nH]n3)C2)c1 (stereo not drawn),-11.3%,u,44.7µM*,-21.0%,i
Cc1ccc2nc([C@H]3CCN(C4CCC4)C3)[nH]c2c1,u,u,u,-26.0%[88.5 µM],u
OC1CCOC2(CCN(Cc3ccc(OC(F)(F)F)cc3)CC2)C1 (stereo not drawn),5.9%,-7.0%,-19.0%,i,i
CCOc1ccc(Cl)cc1CN(C)c1cc(C2CC(O)C2)nc(N)n1 (stereo not drawn),u,39.8µM*,31.6µM*,-16.0%,i
Cc1noc(-c2cccc(OC3CN(C(=O)C4CCOC4)C3)c2)n1 (stereo not drawn),0.6%,12.2%,-14.4%,i,i
CC1CCCN1C(=O)c1cn2cc(-c3cccc(Cl)c3)n(CC3CC3)c(=O)c2n1 (stereo not drawn),-8.8%,u,25.1µM*,1.9%,i
Cc1nn(-c2ccccn2)c(C)c1[C@@H]1C=C[C@@H](NC(=O)CCC(=O)O)C1,-0.4%[70.6 µM],-22.9%[172 µM],-9.2%[174 µM],i,i
Cc1ccc(-n2nc(C)c([C@@H]3C=C[C@@H](NC(=O)c4cccs4)C3)c2C)cc1Cl,-23.8%[70.6 µM],u,u,2.3%[88.5 µM],25.1µM*
Fc1ccc(CN2CCN(C3CCNC3)CC2)cc1Cl (stereo not drawn),7.6%,-19.7%,-8.3%,i,i
O=C(C1CCOC1)N1CC(Oc2cccc(-c3nc(-c4ccccc4)no3)c2)C1 (stereo not drawn),-18.6%,u,u,-9.7%,44.7µM*
COc1ccc2c(c1)OC[C@@H]1CN(C)C(=O)CCN(C(=O)c3ccccc3OC)[C@H]21,x,-21.9%,u,x,x
COc1ccccc1CN1Cc2cc(NC(=O)c3ccc([N+](=O)[O-])cc3)ccc2OC(C)C1=O (stereo not drawn),0.9%,u,u,i,i
O=C(NCc1ccc2c(c1)OCO2)C1CCN(c2nc3ncccc3o2)CC1,x,u,-26.8%,i,x
O=C1CCN(CC(O)COc2ccccc2)c2ccccc2CN1C1CC1 (stereo not drawn),x,39.8µM*,u,x,x

# Assay outcomes: PubChem, National Center for Advancing Translational Sciences (NCATS)
